ChEMBL document CHEMBL3433997, “St. Jude Leishmania screening dataset” (2016)

How the values were obtained:
Assay type in all cases: functional
[1] = target: Solute carrier family 2, facilitated glucose transporter member 1 (Homo sapiens) (UniProt P11166); assay: ST_JUDE_LEISH: Cytotoxicity at 2uM final concentration against transgenic Leishmania Mexicana promastigotes LmGLUT1 that are glucose transport deficient and complemented with the human glucose transporter GLUT1. Activity is measured by DNA content using SYBR green in vitro
Solute carrier family 2, facilitated glucose transporter member 1 (Homo sapiens), sequence (P11166 whole entry): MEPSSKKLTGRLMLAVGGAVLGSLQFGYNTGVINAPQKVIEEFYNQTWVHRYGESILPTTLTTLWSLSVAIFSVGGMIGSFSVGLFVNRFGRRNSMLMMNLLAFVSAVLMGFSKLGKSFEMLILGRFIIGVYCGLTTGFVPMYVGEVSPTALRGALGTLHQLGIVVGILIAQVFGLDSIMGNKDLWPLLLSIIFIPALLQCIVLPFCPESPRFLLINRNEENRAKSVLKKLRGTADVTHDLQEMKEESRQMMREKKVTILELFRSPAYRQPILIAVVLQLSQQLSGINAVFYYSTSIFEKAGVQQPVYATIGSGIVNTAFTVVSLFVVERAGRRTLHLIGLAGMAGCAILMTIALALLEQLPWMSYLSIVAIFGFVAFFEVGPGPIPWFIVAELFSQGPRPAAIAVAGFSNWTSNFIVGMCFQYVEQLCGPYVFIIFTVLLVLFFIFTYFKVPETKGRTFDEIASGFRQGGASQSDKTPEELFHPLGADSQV

[2] = target: Hexose transporter 1 (Plasmodium falciparum) (UniProt O97467); assay: ST_JUDE_LEISH: Cytotoxicity at 2uM final concentration against transgenic Leishmania Mexicana promastigotes LmPfHT that are glucose transport deficient and complemented with the Plasmodium falciparum hexose transporter. Activity is measured by DNA content using SYBR green in vitro
[3] = target: Glucose transporter (Leishmania mexicana) (UniProt O61059); assay: ST_JUDE_LEISH: Cytotoxicity at 2uM final concentration against transgenic Leishmania Mexicana promastigotes LmGT2 that are glucose transport deficient and complemented with the L. Mexicana glucose transporter 2. Activity is measured by DNA content using SYBR green in vitro

Row | SMILES | inhibition [1] [%] | inhibition [2] [%] | inhibition [3] [%]
1 | COc1ccc(Nc2ncc(Cl)c(Nc3cccnc3C(N)=O)n2)cc1N1CCN(C)CC1 | 89.9 | 92.6 | 85.9
2 | O=C(Nc1ccc(C(=O)OCC(c2ccccc2)c2ccccc2)cc1)N[C@@H](Cc1ccc(O)cc1)C(=O)NC1CCN(Cc2ccc(O)cc2)C1 (stereo partly specified) | -0.47 | -1.74 | -3.39
3 | CS(=O)(=O)Nc1cccc(-c2cnc3[nH]cc(-c4ccc(C(=O)O)cc4)c3c2)c1 | 0.37 | 0.36 | 3.74
4 | Cn1cncc1C(=O)Nc1cccc(-c2ccc(-c3nc4ccccc4[nH]3)s2)c1 | 3.45 | 2.88 | 4.94
5 | Cc1cccc2nc(-c3ccc(-c4cccc(NC(=O)COc5ccccc5C(N)=O)c4)s3)[nH]c12 | 9.69 | 9.14 | 6.9
6 | Nc1nc(N)c2cc(Cc3ccc([N+](=O)[O-])cc3)cnc2n1 | -2.65 | 0.37 | -0.27
7 | COc1ccc(C=NN=c2cc(C)[nH]c3ccccc23)c2ccccc12 | 8.8 | 6.92 | 2.26
8 | C[C@H](NC(=O)c1c(CN2CCC(N3CCCCC3=O)CC2)c(-c2cccs2)nc2ccccc12)C1CCCCC1 | 4.3 | 0.29 | 0.41
9 | COc1cc2nc(NCCc3ccccc3)nc(NCc3cc(C)no3)c2cc1OC | 4.85 | 4.61 | 2.42
10 | COc1cc2c(cc1OCCN1CCC(N3CCCCC3)CC1)N(C(=O)/C=C/c1ccccc1Cl)CC2 | 0.24 | 1.79 | 1.83
11 | CC(C)N1CCC(N(Cc2ccc(-c3ccc(Cl)cc3)cc2)C(=O)Cn2c(CCc3cccc(F)c3F)nc(=O)c3ccccc32)CC1 | 6.02 | 5.38 | 3.03
12 | OCCC1CCN(Cc2ccc(-c3ccc(-c4nc5ccccc5[nH]4)cc3)cc2)CC1 | 8.45 | 5.85 | 5.76
13 | Cc1nc(C)c(-c2ccc(C(=O)c3ccccc3)cc2)c(O)c1Br | 5.44 | 5.49 | 5.35
14 | COc1ccc(NC(=O)c2ccc(-c3nc(-c4ccccc4)cs3)cc2)cc1N1CCN(C)CC1 | 9.73 | 8.4 | 9.79
15 | Cc1c(Cn2ncc(N3CCC(N)CC3)c(Cl)c2=O)cccc1NC(=O)Nc1ccc(-c2ccccc2)cc1 | 3.52 | 4.24 | 5.11
16 | O=C(Nc1ccc(Cl)cc1Cl)N[C@H]1CCN(CCCCCNC(=O)C2CC2c2ccc(Cl)c(Cl)c2)C1 (stereo partly specified) | 3.75 | 4.63 | 4.05
17 | CN1CCCC(CN2CCN(Cc3ccc(-c4ccc(-c5nc6cc(F)ccc6[nH]5)s4)cc3)CC2)C1 (stereo unspecified) | 5.94 | 5.97 | 4.47
18 | O=C(Nc1ccc(Cl)c(Cl)c1)N1CCC(NCc2cccc([N+](=O)[O-])c2)CC1 | 4.54 | 1.1 | 3.26
19 | N[C@@H](Cc1cc(I)c(Oc2ccc(O)c(C(=O)O)c2)c(I)c1)C(=O)O | 3.18 | 3.91 | 3.61
20 | CC(C)C(NC(=O)c1c(F)cccc1F)C(=O)Nc1ccc(Cc2nc3ccccc3s2)cc1 (stereo unspecified) | -1.47 | 2.55 | 1.42
21 | Clc1ncccc1-c1nc(NCCC(c2ccccc2)c2ccccc2)no1 | 4.29 | 2.24 | 2.64
22 | CC(C)Cc1ccc(N2CCN(CCCCNC(=O)c3ccc(NC(=O)c4ccc(Cl)c(Cl)c4)cc3)CC2)cc1 | 1.28 | 1.46 | 0.21
